USP17 inh: inhibitors of human USP17 deubiquitinase; Ubiquitin carboxyl-terminal hydrolase 17-like protein 5 (Homo sapiens), A8MUK1; purified USP17, Ub-rhodamine cleavage fluorescence, 3 h; inhibition, % at 50 µM; 47,000 tested, 6.5% active
UCHL1 block: inhibitors of human UCHL1 deubiquitinase; Ubiquitin carboxyl-terminal hydrolase isozyme L1 (Homo sapiens), P09936; purified UCHL1, Ub-rhodamine cleavage fluorescence; inhibition, % at 20 µM; 47,000 tested, 0.2% active
Target sequence (P09936 whole entry, looked up): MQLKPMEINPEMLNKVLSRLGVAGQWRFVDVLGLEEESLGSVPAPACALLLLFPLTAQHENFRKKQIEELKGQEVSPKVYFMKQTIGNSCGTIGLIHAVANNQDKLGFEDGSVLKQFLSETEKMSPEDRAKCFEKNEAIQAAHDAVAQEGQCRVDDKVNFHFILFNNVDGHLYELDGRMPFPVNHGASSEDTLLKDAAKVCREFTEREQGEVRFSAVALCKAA
USP30 inh: inhibitors of human USP30 deubiquitinase | inhibition, % at 25 µM | Ubiquitin carboxyl-terminal hydrolase 30 (Homo sapiens), Q70CQ3 | AID 1645860, 2021 | purified USP30, Ub-rhodamine cleavage fluorescence | 47,000 tested, 5.3% active
USP7 block: inhibitors of human USP7 deubiquitinase; Ubiquitin carboxyl-terminal hydrolase 7 (Homo sapiens), Q93009; purified USP7, Ub-rhodamine cleavage fluorescence; inhibition, % at 20 µM; 47,000 tested, 0.3% active
USP10 inh: inhibitors of human USP10 deubiquitinase. Ubiquitin carboxyl-terminal hydrolase 10 (Homo sapiens), Q14694. purified USP10, Ub-rhodamine fluorescence, 60 min. inhibition, % at 20 µM. 47,000 tested, 1.1% active. AID 1645856, 2021
USP8 block: inhibitors of human USP8 deubiquitinase; purified USP8, Ub-rhodamine cleavage fluorescence, 30 min; AID 1645853, 2021; inhibition, % at 20 µM; 47,000 tested, 4.2% active; Ubiquitin carboxyl-terminal hydrolase 8 (Homo sapiens), P40818
* hit, by the source's call; / = not tested or not shown. In the library only some 12% were active in any assay of this set; here they are far more common. No stated cut-off is given here; in the data, active means inhibition above about 30%; inactive means the rest.

SMILES	USP17 inh	UCHL1 block	USP30 inh	USP7 block	USP10 inh	USP8 block
CC1CCCCC1NCC(=O)NC(c1ccccc1)c1ccccc1 (centres undefined)	10	4	32*	-26	3	14
CCN1[C@H]2CCN(Cc3ccc(OC)cc3)CC[C@@H]2Oc2ccccc2S1(=O)=O	0	4	7	8	0	-6
Cc1cc(-c2cnc(N(C)C)nc2-c2ccc(CNC(=O)Cc3ccc(F)cc3)cc2)on1	64*	11	23	0	2	-5
Cc1cccc(Nc2cc(C3CCCN3C(=O)c3cccnn3)ccn2)n1 (centres undefined)	-1	-1	-28	0	-2	19
CC(C)CCNC(=O)C1(C)CCC(=O)N1Cc1cccs1 (centres undefined)	-4	-6	-18	0	0	3
Cc1nnc(-c2cn(CC(=O)N3CCc4ccccc43)c3ccccc23)o1	29	-1	-7	-1	-3	13
Cc1nc2cc(NC(=O)c3ccc(N4CCOCC4)nn3)ccc2s1	-15	0	-60	5	0	5
O=C(NC1CC(=O)c2cc3c(cc21)OCO3)c1cccs1 (centres undefined)	20	1	30	0	0	16
O=C1CC(C(=O)Nc2ccccc2F)n2c(nc3ccccc32)N1 (centres undefined)	19	3	20	13	20	39*
CC(=O)c1cccc(NC(=O)COC(=O)c2sc3cc(F)ccc3c2Cl)c1	5	5	10	10	31*	26
O=C(CC1C(=O)N(Cc2ccccn2)c2nc3ccccc3n21)Nc1ccccc1F (centres undefined)	-6	0	-1	-28	2	0
COc1cc(OC)cc(-n2c(=O)c3sccc3n(CC(=O)Nc3ccc(C)cc3)c2=O)c1	62*	2	20	7	16	2
O=C1c2cccc(OCc3ccc(Cl)cc3)c2CCN1Cc1cccnc1	18	5	32*	-43	4	0
COc1cccc(NC(=O)c2c(O)c3ccccc3n(CC(C)C)c2=O)c1	15	-1	-3	2	3	85*
Cn1c(CNS(=O)(=O)c2ccc(Br)cc2)nnc1SCc1ccc(Cl)c(Cl)c1	0	6	35*	-113	17	-10
O=C(COc1ccccc1)N1CCC2(CC1)NC(=O)N(CCOc1ccccc1)C2=O	-2	1	-9	-10	-2	6
O=C(CSc1nnc(-c2ccc3c(c2)OCCO3)o1)N1CCCc2ccccc21	-31	2	27	3	7	7
COc1ccc(-n2c(SCC(=O)c3ccc(F)cc3)nnc2-c2cccnc2)cc1	71*	4	22	2	9	24
COc1ccc2oc(C(=O)Nc3ccc4ccccc4n3)c(C)c2c1	32*	0	-76	-1	-3	-12
O=C(c1cnccn1)N1CCCC(c2ncc(Cc3ccc(Cl)cc3)o2)C1 (centres undefined)	8	0	7	-5	2	2
O=c1cnnc(NC(c2ccccc2)c2ccccc2)[nH]1	10	-1	6	6	0	15
CCn1c(-c2cc(NC(=O)COC)n[nH]2)cc2ccccc21	-62	-2	-202	-3	-4	-6
CCOc1cc2c(cc1OCC)C(c1ccc(OC)cc1)N(c1ccc(OC)c(Cl)c1)C(=O)C2 (centres undefined)	11	11	-8	15	-4	36*
Cc1sc(NC(=O)CN2CCCC2)nc1-c1ccc2c(c1)CCN2C(=O)c1cccc(F)c1	18	7	35*	-39	1	-11
O=C1COc2ccc(C(=O)COC(=O)c3cccnc3)cc2N1	-2	-7	-70	-3	-1	0
SMILES	USP17 inh	UCHL1 block	USP30 inh	USP7 block	USP10 inh	USP8 block
COc1cc2oc(=O)c(CC(=O)N3CCN(C(C)=O)CC3)c(C)c2cc1OC	19	0	25	5	3	16
COc1ccc(CC(=O)N2CCc3cc(OC)c(OC)cc3C2COc2ccc([N+](=O)[O-])cc2)cc1 (centres undefined)	2	4	44*	-68	6	-23
COc1cc(S(=O)(=O)N2CCC(c3nc4c(nnn4Cc4ccc(F)cc4)c(=O)[nH]3)CC2)ccc1-n1cnnn1	32*	3	47*	4	21	8
COc1ccc(OC)c(CNc2nc(-c3cccc(OC)c3OC)no2)c1	0	2	5	1	2	21
Cc1ccc2c(n1)N(C)C(c1ccc(NC(=O)C3CC3)cc1)NC2=O (centres undefined)	-4	3	-16	1	4	14
Cc1nc(-n2cccc2)sc1C(=O)NC1CCCC1	-19	-2	-57	-4	-1	-13
O=C(c1cc(Cl)nc2ccccc12)N1CCc2ccccc2C1	10	0	1	-12	6	33*
O=C(Nc1cccc(C(F)(F)F)c1)c1ccc2c(c1)SC1=NS(=O)(=O)CCN12	35*	-1	-4	-2	3	0
O=C1N(c2ccccc2)C2CS(=O)(=O)CC2N1c1ccc(F)cc1 (centres undefined)	7	0	8	-3	0	11
COc1ccc(S(=O)(=O)N2CCN(C(=O)c3cnc4ccccc4n3)CC2)cc1OC	24	-2	-156	-13	-2	61*
CCCc1cc(N2CCN(C(=O)C3CC3)CC2)nc2nnc(C)n12	-8	0	0	2	-1	1
O=C(OCC(=O)N1CCCc2ccccc21)c1c(F)cccc1Cl	10	2	31*	-8	2	-90
O=C(Cn1c(=O)n(CCCC(=O)NC2CCCC2)c(=O)c2cc(Cl)ccc21)Nc1cccc(F)c1	3	-2	37*	-16	4	10
CCOc1ccccc1NC(=O)Cn1c(=O)n(CCC(=O)NCc2ccc3c(c2)OCO3)c(=O)c2sccc21	60*	7	/	29	69*	54*
COc1ccccc1OCCCn1c(CNC(=O)c2ccco2)nc2ccccc21	-4	0	-10	-4	1	3
Cc1cccc(NC(=O)CSCC(=O)Nc2cccc3ccccc23)c1	24	1	-1	-10	6	0
Cc1cc(NS(=O)(=O)c2ccc(NC(=O)COc3ccc(Cl)cc3)cc2)no1	3	-7	10	-5	6	11
Cc1ccccc1Cn1c(=O)n(CCCC(=O)N2CCc3ccccc3C2)c(=O)c2ccccc21	11	4	47*	4	17	9
COc1cccc(OC(C)C(=O)NCc2ccc(-c3ncncc3-c3cc(C)no3)cc2)c1 (centres undefined)	2	0	19	0	0	-52
